From PubChem BioAssay (Tox21) come the findings set out here.

Structures are written as SMILES. Records with an inconclusive call do not appear. Calls of active or inactive are those of the source. Calls follow the shape of the dose curve; as a rule, active = well fitted inhibition curve with a large enough effect in the repeat runs; inconclusive = weak or mixed curves; inactive = no such curve, though single readings can be large or run the other way.
Potency is read from the fitted curve at half-maximal effect.

Chain of Cytochrome P450 2C19 (Homo sapiens) (P33261 whole entry, looked up): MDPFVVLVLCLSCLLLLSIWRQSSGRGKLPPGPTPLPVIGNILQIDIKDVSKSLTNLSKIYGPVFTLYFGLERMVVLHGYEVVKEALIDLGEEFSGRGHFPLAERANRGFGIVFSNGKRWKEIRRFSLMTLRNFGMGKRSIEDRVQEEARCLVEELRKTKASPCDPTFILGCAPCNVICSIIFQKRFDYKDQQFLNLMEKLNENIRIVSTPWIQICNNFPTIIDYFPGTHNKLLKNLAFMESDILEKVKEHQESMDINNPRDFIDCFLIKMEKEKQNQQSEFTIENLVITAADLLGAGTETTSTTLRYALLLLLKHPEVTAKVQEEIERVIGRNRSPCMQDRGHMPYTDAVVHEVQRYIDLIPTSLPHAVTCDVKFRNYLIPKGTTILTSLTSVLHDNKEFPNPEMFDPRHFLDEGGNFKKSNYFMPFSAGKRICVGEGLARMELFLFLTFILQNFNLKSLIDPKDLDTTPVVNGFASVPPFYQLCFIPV

This assay deals with Cytochrome P450 2C19 (Homo sapiens) (UniProt P33261). As to the kind of experiment: Cytochrome P450 Family 2 Subfamily C Member 19 (CYP2C19) small molecule antagonists: luciferase reporter qHTS assay (AID 1671197). Also: nearly all actives have a fitted effect of over 65% in size. As to conditions: P450-Glo CYP2C19 enzyme, luciferin luminescence, 1 h; series mostly up to 115 µM. An excerpt:
National Center for Advancing Translational Sciences [NCATS]
U.S. Environmental Protection Agency [EPA]
National Institutes of Environmental Health Sciences [NIEHS]
National Toxicology Program [NTP]
U.S. Food and Drug Administration [FDA]
Cytochrome P450 (CYP) enzymes are membrane-bound hemeproteins that play a key role in metabolism of drugs and xenobiotics. Evaluation of the effect of chemicals on CYP isozymes is useful to minimize the adverse drug reactions and toxicities in drug development process. Tox21 chemicals were tested for their effect on CYP enzyme activities by using P450-Glo (TM) screening systems (Promega Corporation, Madison, WI). These systems provide a luminescent method containing proluciferin substrates and are converted to luciferin products by CYP isozymes. The luciferin products formed are detected with a luciferin detection reagent, and the amount of light produced is proportional to CYP activity. P450-Glo (TM) CYP2C19 screening system (Catalog. No. V9880) was used to detect the compounds that interfere in CYP2C19 activity. The positive control compound used for CYP2C19 assay is ketoconazole (Sigma-Aldrich, St. Louis, MO).
Tox21 Assay Protocol Summary:
Two ul of enzyme-substrate mix was dispensed into medium binding white/solid 1536-well plates (Greiner Bio-One North America Inc., Monroe, NC) using a BioRaptr Flying Reagent Dispenser (FRD, Beckman Coulter, Brea, CA). Compounds dissolved in DMSO and positive control (ketoconazole) were transferred to the assay plates at 23 nl using a Pintool station (Wako, San Diego, CA). The assay plates were incubated at room temperature for 10 min. Then 2 ul of NADPH regeneration solution was added to each well of the assay plates using an FRD and incubated at 37C for 1 h. The reaction was stopped by adding 4 ul of detection reagent using an FRD and after 20 min incubation at room temperature the luminescence signal was measured using a ViewLux plate reader (Perkin Elmer, Shelton, CT). Data were expressed as relative luminescence units.
In the case of `O=C(O)C(Br)CBr` (stereo not given), the Potency result was “inactive”. Under `O=[N+]([O-])c1cccc2c([N+](=O)[O-])cccc12` stands 22.6 µM (active); under `CCC(=O)c1ccccc1`, “inactive”. For the compound `Cc1cc(C)nc(Nc2ccccc2)n1`, the Potency was 79.6 µM (active).

On to `Nc1cc(Cl)ccc1O`, for which the Potency is 21.7 µM (active).

As to `CC(C)CC(N(C)C)C1(c2ccc(Cl)cc2)CCC1` (stereo not given), the Potency was 9.77 µM (active). Under `C#C[C@]1(O)C=C[C@H]2[C@@H]3CCC4=CC(=O)CC[C@@H]4[C@H]3CC[C@@]21CC` stands 2.75 µM (active); under `O=C(NCO)NCO`, “inactive”; under `O=C(CCN1CC1)OCC(CO)(COC(=O)CCN1CC1)COC(=O)CCN1CC1`, “inactive”. The result for `COc1ncc(F)c2nc(S(=O)(=O)Nc3c(F)cccc3F)nn12` reads “inactive”; that for `c1cc2c(c(N3CCNCC3)c1)OCCO2`, “inactive”; that for `C[C@]12CC[C@H]3[C@@H](CCC4=CC(=O)CC[C@@]43C)[C@@H]1CC[C@@H]2C(=O)O`, “inactive”. The result for `Cc1cnc[nH]1` reads “inactive”. In the case of `c1coc(-c2nc3ccccc3[nH]2)c1`, the Potency was 28.3 µM (active).

On to `CN1CCN(C(=O)O[C@H]2c3nccnc3C(=O)N2c2ccc(Cl)cn2)CC1`, for which the Potency result was “inactive”.

With `CCCSP(=S)(OCC)Oc1ccc(Cl)cc1Cl` (stereo not given), the Potency is 2.24 µM (active). The result for `CCOC(=O)NC(=S)Nc1ccccc1NC(=S)NC(=O)OCC` reads 5.03 µM (active); that for `CCOP(=S)(OCC)Oc1cc(-c2ccccc2)on1`, 1.59 µM (active). Under `CCOC(=O)CP(=O)(OCC)OCC` stands “inactive”. With `Cc1coc2c1CCC(C)C2` (stereo not given), the Potency is 73.4 µM (active).

With `CNC(=O)N(C)c1nc2ccccc2s1`, the Potency was 39.9 µM (active). As for `CC1CN1P(=O)(N1CC1C)N1CC1C` (stereo not given), the Potency entry was “inactive”. Under `CCS(=O)(=O)C(C)(C)S(=O)(=O)CC` stands “inactive”.

As for `COP(N)(=S)Oc1ccccc1C(=O)OC(C)C` (stereo not given), the Potency is 0.178 µM (active). As for `C=CC1CC=CCC1` (stereo not given), the Potency entry was “inactive”. As to `CC(=O)CCc1ccc2c(c1)OCO2`, the Potency was 35.6 µM (active). The result for `CCCCOC(=O)[C@@H](C)Oc1ccc(Oc2ccc(C#N)cc2F)cc1` reads 19.9 µM (active).

As to `CC1(C)COP(Oc2ccccc2)OC1`, the Potency entry was “inactive”.

In the case of `CCCSP(=O)(OCC)Oc1ccc(Br)cc1Cl` (stereo not given), the Potency is 3.45 µM (active). In the case of `CCC(C)(C)c1cc(-n2nc3ccccc3n2)c(O)c(C(C)(C)CC)c1`, the Potency was 20.3 µM (active). Regarding `O=C(O)c1ccc2[nH]cc(CCCCN3CC=C(c4ccccc4)CC3)c2c1`, the Potency entry was “inactive”. Under `CCNc1nc(NC(C)C)nc(OC)n1` stands 25.2 µM (active). As for `COC(=O)C(C)Oc1ccc(Oc2ccc(Cl)cc2Cl)cc1` (stereo not given), the Potency is 5.64 µM (active).

Turning to `CC(C)(C)OC(=O)c1ncn2c1[C@@H]1CCCN1C(=O)c1c(Br)cccc1-2`, the Potency result was “inactive”.

Take `CCOP(=O)(N=C1SCCS1)OCC`: the Potency entry is “inactive”.

On to `C1CCC(C2CCCCC2)CC1`, for which the Potency entry is “inactive”. Under `OC(Cn1cncn1)(c1ccc(F)cc1)c1ccccc1F` (stereo not given) stands 2 µM (active). Under `CC(C)CC#N` stands 32.5 µM (active). For the compound `O=C(Nc1ccccc1)N(Cc1ccc(Cl)cc1)C1CCCC1`, the Potency was 7.1 µM (active). Consider `Cc1ccccc1CO[C@@H]1C[C@@]2(C(C)C)CC[C@]1(C)O2`, for which the Potency is 5.64 µM (active).
